From publication PMC7862700, “An all-to-all approach to the identification of sequence-specific readers for epigenetic DNA modifications on cytosine”

Assays:
Assay in all cases: DAPPL (digital affinity profiling via proximity ligation, sequencing); 10 mM Tris-HCl pH 7.5, 50 mM NaCl, 1 mM DTT, 4% glycerol, room temperature, 30 min; GST-TFs on glutathione beads, 16-mer random dsDNA library, 0.1% formaldehyde crosslink after washing; high values mean tight binding
FEV = biological target: T1, FEV (Homo sapiens, UniProt Q99581 1-238); details: protein: recombinant; tags: N-terminal GST; dsDNA, one strand shown
T1 sequence: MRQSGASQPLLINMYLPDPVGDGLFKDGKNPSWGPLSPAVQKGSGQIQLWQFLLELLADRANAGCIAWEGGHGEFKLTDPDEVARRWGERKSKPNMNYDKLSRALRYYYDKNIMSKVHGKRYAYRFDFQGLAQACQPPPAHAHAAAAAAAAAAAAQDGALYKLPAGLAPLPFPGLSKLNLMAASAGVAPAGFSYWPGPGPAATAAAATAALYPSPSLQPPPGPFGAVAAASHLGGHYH
In short: (§1)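 Pools of DNA-barcoded human transcription factors, expressed in yeast as GST fusions on glutathione beads and combined with a tag-only sample, were incubated with 200 nmole of a 16-mer random double-stranded DNA library. Incubation took 30 min at room temperature in Tris/NaCl/DTT/glycerol buffer and was followed by washing, 0.1% formaldehyde crosslinking, proximity ligation (BsaI/T4 ligase, 1 h, 37 °C), PCR amplification and sequencing on an Illumina NextSeq500. Binding signal is the ratio of a hexamer's read frequency for a factor to its frequency for the tag-only sample.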

ETV5 = ETV5 (Homo sapiens, UniProt P41161 1-510); details: protein: recombinant; tags: N-terminal GST; dsDNA, one strand shown
Sequence of ETV5 (P41161 whole entry): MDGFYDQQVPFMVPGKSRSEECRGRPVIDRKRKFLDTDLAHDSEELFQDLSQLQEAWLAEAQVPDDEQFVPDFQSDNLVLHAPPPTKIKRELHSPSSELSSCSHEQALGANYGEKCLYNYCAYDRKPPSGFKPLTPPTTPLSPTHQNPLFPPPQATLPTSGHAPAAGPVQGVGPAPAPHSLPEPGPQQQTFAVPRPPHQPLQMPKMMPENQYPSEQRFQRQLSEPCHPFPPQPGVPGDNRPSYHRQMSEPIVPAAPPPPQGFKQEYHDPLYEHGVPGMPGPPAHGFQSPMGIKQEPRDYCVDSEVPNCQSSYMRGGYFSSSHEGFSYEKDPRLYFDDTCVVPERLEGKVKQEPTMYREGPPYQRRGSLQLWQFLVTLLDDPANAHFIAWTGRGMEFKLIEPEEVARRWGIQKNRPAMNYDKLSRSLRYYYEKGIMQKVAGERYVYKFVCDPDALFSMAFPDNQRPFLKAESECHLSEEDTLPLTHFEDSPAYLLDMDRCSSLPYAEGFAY
In short: as §1

HSF1 = HSF1 (Homo sapiens, UniProt Q00613 1-529); details: protein: recombinant; tags: N-terminal GST; chain copies: 3; dsDNA, one strand shown
Sequence of HSF1 (Q00613 whole entry): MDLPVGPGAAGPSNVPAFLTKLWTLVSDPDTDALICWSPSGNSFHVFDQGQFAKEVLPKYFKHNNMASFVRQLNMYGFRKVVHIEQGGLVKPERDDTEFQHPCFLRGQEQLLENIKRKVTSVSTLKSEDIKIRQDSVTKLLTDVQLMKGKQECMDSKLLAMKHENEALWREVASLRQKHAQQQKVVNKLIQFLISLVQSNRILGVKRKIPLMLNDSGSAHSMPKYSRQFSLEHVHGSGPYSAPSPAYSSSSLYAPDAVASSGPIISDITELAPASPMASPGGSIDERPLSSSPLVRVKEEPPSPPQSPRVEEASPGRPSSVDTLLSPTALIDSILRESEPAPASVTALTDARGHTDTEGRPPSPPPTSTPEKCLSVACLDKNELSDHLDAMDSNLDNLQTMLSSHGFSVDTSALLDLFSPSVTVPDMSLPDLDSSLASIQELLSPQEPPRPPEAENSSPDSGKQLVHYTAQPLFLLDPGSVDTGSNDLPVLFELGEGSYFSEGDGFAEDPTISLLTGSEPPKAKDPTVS
In short: as §1

SPIC = biological target: T2, SPIC (Homo sapiens, UniProt Q8N5J4 1-248); details: protein: recombinant; tags: N-terminal GST; dsDNA, one strand shown
T2 sequence: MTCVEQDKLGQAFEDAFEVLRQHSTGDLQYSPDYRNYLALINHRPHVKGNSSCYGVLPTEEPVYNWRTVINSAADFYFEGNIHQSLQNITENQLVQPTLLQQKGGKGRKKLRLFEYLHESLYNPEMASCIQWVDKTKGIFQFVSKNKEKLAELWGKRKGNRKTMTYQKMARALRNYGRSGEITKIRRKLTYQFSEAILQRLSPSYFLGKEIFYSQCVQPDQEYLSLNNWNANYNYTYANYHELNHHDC
In short: as §1

ELF4 = ELF4 (Homo sapiens, UniProt Q99607 1-663); details: protein: recombinant; tags: N-terminal GST; dsDNA, one strand shown
Sequence of ELF4 (Q99607 whole entry): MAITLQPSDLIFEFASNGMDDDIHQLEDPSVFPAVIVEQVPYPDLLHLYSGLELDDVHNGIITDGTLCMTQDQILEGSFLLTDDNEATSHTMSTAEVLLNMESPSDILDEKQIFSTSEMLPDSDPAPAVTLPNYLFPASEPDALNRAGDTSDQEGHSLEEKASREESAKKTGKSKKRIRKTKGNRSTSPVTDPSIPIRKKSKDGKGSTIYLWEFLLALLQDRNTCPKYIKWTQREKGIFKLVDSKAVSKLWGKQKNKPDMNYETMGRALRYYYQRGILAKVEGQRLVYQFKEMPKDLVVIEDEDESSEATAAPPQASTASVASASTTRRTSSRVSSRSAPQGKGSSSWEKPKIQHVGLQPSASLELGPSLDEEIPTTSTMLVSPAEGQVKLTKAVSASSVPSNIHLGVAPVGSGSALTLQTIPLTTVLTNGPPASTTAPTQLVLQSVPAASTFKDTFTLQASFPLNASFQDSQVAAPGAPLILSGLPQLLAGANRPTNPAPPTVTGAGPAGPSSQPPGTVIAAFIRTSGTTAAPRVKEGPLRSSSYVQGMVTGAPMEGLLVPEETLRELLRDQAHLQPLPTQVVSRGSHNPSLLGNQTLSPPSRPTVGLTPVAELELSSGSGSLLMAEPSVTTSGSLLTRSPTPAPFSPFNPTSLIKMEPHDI
In short: as §1

ELK4 = biological target: T3, ELK4 (Homo sapiens, UniProt P28324-2 1-405); details: protein: recombinant; tags: N-terminal GST; dsDNA, one strand shown
T3 sequence: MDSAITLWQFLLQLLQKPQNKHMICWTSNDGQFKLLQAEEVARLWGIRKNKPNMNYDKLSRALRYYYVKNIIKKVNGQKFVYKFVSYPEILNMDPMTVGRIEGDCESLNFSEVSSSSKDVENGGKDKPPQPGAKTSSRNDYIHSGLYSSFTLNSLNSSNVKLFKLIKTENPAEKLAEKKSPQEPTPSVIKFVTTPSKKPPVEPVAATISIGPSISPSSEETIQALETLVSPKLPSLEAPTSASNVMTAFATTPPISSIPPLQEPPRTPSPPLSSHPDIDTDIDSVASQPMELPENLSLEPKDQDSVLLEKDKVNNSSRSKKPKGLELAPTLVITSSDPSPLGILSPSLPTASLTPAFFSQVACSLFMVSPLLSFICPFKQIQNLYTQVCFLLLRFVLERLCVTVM
In short: as §1

ETV2 = biological target: T4, ETV2 (Homo sapiens, UniProt O00321 1-342); details: protein: recombinant; tags: N-terminal GST; dsDNA, one strand shown
T4 sequence: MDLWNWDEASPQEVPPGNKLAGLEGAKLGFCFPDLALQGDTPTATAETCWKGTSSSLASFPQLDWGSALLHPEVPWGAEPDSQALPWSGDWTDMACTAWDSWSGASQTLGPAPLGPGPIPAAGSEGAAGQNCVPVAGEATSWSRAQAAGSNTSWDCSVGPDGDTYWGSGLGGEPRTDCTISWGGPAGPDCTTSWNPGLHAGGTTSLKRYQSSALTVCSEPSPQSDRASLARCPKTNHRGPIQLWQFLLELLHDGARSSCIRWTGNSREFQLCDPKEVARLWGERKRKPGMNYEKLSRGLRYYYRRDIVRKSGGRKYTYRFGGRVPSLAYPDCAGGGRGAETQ
In short: as §1

ELF3 = biological target: T5, ELF3 (Homo sapiens, UniProt P78545 1-371); details: protein: recombinant; tags: N-terminal GST; dsDNA, one strand shown
T5 sequence: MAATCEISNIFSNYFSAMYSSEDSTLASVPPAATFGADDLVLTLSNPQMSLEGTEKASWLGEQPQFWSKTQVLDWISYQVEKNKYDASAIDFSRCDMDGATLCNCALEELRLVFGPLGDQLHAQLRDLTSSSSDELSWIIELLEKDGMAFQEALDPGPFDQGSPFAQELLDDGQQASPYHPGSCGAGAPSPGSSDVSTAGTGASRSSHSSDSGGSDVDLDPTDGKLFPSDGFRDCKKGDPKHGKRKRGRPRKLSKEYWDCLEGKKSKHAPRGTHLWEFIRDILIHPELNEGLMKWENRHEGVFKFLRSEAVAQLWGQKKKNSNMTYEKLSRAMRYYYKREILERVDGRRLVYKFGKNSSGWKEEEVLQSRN
In short: as §1

CRX = CRX (Homo sapiens, UniProt O43186 1-299); details: protein: recombinant; tags: N-terminal GST; dsDNA, one strand shown
Sequence of CRX (O43186 whole entry): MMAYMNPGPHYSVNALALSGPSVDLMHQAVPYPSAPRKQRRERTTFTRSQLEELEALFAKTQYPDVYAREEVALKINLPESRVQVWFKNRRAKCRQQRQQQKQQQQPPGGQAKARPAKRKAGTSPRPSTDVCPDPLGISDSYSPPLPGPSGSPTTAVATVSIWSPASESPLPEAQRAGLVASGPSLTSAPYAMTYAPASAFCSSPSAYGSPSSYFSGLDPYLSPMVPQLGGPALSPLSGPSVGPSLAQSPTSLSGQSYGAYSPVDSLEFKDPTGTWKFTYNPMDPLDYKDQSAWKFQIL
In short: as §1

ETV1 = ETV1 (Homo sapiens, UniProt P50549 1-477); details: protein: recombinant; tags: N-terminal GST; dsDNA, one strand shown
Sequence of ETV1 (P50549 whole entry): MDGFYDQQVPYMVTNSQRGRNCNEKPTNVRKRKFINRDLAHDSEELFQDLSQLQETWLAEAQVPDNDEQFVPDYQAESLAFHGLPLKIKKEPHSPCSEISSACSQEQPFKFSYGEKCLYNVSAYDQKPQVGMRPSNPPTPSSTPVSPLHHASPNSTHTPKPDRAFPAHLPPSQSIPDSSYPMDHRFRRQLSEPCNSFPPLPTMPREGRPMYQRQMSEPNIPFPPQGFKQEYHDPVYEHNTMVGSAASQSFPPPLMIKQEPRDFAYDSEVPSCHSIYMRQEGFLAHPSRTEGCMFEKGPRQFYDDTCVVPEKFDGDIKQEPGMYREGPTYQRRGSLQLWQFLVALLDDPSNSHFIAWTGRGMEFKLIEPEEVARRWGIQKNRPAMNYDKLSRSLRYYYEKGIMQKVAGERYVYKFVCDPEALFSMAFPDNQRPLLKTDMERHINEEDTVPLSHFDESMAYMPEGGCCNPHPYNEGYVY
In short: as §1

ERF = biological target: T6, ERF (Homo sapiens, UniProt P50548 1-548); details: protein: recombinant; tags: N-terminal GST; dsDNA, one strand shown
T6 sequence: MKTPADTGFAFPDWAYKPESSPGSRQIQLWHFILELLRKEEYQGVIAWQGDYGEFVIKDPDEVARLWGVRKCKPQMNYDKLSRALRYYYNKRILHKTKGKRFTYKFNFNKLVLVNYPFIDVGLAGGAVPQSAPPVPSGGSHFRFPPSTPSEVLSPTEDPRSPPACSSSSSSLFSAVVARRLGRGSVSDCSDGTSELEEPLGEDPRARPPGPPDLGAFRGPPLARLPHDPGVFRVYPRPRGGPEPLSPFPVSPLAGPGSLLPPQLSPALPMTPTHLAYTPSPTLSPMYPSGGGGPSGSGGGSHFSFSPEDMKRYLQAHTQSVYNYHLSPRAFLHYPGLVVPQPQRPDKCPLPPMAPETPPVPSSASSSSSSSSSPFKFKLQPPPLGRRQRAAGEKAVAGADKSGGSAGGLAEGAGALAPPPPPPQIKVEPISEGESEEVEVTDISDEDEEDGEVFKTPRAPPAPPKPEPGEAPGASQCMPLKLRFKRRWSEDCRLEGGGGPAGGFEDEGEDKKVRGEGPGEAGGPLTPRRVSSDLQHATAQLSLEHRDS
In short: as §1

ETV3L = biological target: T7, ETV3L (Homo sapiens, UniProt Q6ZN32 1-361); details: protein: recombinant; tags: N-terminal GST; dsDNA, one strand shown
T7 sequence: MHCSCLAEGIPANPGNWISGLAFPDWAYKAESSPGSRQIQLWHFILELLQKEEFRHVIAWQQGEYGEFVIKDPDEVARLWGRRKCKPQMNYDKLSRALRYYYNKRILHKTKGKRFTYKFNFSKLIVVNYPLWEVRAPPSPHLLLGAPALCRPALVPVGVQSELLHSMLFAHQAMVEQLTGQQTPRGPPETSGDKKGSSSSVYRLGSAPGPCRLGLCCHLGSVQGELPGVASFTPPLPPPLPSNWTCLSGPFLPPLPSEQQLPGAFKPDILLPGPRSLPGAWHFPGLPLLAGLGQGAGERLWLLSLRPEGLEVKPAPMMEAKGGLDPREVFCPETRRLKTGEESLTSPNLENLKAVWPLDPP
In short: as §1

ETS2 = biological target: T8, ETS2 (Homo sapiens, UniProt P15036 1-469); details: protein: recombinant; tags: N-terminal GST; dsDNA, one strand shown
T8 sequence: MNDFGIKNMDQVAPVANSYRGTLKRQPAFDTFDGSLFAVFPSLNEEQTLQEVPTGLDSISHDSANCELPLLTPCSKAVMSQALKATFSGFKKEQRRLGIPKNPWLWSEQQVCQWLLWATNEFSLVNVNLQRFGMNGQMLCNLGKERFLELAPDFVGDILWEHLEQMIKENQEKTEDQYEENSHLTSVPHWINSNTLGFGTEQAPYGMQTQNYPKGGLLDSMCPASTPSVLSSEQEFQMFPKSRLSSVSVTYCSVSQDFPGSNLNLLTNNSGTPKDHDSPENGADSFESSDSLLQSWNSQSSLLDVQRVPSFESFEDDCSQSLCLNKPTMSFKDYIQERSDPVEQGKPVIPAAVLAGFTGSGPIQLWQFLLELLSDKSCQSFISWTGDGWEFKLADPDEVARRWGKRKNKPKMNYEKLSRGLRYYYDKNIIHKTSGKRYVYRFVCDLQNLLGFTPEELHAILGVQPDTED
In short: as §1

SPDEF = biological target: T9, SPDEF (Homo sapiens, UniProt O95238 1-335); details: protein: recombinant; tags: N-terminal GST; dsDNA, one strand shown
T9 sequence: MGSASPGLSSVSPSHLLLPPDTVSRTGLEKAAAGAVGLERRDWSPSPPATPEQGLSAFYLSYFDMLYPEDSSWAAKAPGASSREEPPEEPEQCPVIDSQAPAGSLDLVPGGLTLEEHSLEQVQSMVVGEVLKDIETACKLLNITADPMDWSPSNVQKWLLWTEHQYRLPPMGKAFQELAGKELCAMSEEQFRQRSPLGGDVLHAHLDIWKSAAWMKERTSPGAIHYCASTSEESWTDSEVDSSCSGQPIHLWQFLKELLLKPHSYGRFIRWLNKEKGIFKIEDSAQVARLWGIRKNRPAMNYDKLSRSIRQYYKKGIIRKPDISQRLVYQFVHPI
In short: as §1

ETV7 = biological target: T10, ETV7 (Homo sapiens, UniProt Q9Y603 1-341); details: protein: recombinant; tags: N-terminal GST; dsDNA, one strand shown
T10 sequence: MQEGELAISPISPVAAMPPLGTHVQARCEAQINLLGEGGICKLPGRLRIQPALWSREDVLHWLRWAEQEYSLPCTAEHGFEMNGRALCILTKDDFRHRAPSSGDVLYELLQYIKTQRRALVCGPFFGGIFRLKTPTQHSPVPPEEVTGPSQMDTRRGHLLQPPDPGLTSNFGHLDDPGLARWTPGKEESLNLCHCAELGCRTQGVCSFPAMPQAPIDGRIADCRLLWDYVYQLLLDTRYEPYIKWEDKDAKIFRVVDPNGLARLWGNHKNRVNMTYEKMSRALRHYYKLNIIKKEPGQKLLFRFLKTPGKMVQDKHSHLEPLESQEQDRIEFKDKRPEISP
In short: as §1

ELF5 = biological target: T11, ELF5 (Homo sapiens, UniProt Q9UKW6-2 1-255); details: protein: recombinant; tags: N-terminal GST; dsDNA, one strand shown
T11 sequence: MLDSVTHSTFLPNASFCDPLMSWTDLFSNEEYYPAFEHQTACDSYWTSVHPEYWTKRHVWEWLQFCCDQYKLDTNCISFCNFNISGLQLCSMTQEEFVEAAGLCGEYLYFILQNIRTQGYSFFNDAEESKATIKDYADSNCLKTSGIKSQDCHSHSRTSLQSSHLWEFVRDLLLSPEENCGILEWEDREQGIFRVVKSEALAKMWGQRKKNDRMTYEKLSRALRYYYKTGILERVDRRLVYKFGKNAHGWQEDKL
In short: as §1

ETV3 = biological target: T12, ETV3 (Homo sapiens, UniProt P41162-2 1-143); details: protein: recombinant; tags: N-terminal GST; dsDNA, one strand shown
T12 sequence: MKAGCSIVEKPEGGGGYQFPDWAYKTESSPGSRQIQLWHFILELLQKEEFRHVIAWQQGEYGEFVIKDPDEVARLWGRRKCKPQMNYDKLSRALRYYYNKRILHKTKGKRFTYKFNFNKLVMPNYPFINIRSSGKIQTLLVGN
In short: as §1

ETV6 = ETV6 (Homo sapiens, UniProt P41212 1-452); details: protein: recombinant; tags: N-terminal GST; dsDNA, one strand shown
Sequence of ETV6 (P41212 whole entry): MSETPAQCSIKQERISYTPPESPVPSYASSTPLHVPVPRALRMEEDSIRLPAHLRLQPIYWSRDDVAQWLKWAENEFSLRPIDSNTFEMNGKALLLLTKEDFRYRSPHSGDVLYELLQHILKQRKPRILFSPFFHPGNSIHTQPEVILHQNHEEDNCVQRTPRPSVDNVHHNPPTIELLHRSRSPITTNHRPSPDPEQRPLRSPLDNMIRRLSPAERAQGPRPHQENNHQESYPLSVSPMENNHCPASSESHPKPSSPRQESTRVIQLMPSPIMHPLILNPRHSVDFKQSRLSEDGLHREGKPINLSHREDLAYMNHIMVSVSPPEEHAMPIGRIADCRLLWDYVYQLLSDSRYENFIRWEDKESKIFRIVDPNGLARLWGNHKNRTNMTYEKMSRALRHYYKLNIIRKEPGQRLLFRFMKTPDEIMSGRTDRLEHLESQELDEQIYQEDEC
In short: as §1

TCTAGT was tested, and the binding signal (FEV) was 1.03 fold enrichment (6-mer frequency, TF over GST control), the binding signal (ETV5) was 1.06 fold enrichment (6-mer frequency, TF over GST control) and the binding signal (HSF1) was 2.32 fold enrichment (6-mer frequency, TF over GST control). For the same sequence, the binding signal (SPIC) was 1.18 fold enrichment (6-mer frequency, TF over GST control), the binding signal (ELF4) was 1.09 fold enrichment (6-mer frequency, TF over GST control) and the binding signal (ELK4) was 1.17 fold enrichment (6-mer frequency, TF over GST control). For the same sequence, the binding signal (ETV2) was 1.04 fold enrichment (6-mer frequency, TF over GST control), the binding signal (ELF3) was 1.28 fold enrichment (6-mer frequency, TF over GST control) and the binding signal (CRX) was 1.37 fold enrichment (6-mer frequency, TF over GST control). The binding signal (ETV1) was 1.01 fold enrichment (6-mer frequency, TF over GST control), the binding signal (ERF) was 1.25 fold enrichment (6-mer frequency, TF over GST control) and the binding signal (ETV3L) was 1.05 fold enrichment (6-mer frequency, TF over GST control). For the same sequence, the binding signal (ETS2) was 1.17 fold enrichment (6-mer frequency, TF over GST control), the binding signal (SPDEF) was 1.06 fold enrichment (6-mer frequency, TF over GST control) and the binding signal (ETV7) was 1.1 fold enrichment (6-mer frequency, TF over GST control). The binding signal (ELF5) was 1.04 fold enrichment (6-mer frequency, TF over GST control), the binding signal (ETV3) was 1.08 fold enrichment (6-mer frequency, TF over GST control) and the binding signal (ETV6) was 1.12 fold enrichment (6-mer frequency, TF over GST control).
